38 compounds from PubChem BioAssay AID1259336 (Sattelle Laboratory, UCL Respiratory, Division of Medicine, …, 2017) can be followed below.

A number with no mark means an inactive call. The source made the active and inactive calls. No stated cut-off is given here; in the data, active means log2 fold change growth below about -1.8; inactive means the rest.

This experiment can be described thus: C. elegans growth inhibition, whole organism, log2 fold change (AID 1259336).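 Further: growth scored by imaging after five days at 20 °C.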 As to conditions: anthelmintic screen, hits give low values.
For the compound `CS(=O)(=O)c1ccc(C(=O)N(C[C@H]2CCCO2)c2nc3ccccc3s2)cc1[N+](=O)[O-]`, the log2 fold change growth is 0.211.
Turning to `c1ccc(Oc2ccc(-c3cc(N4CCOCC4)n[nH]3)cc2)cc1`, the log2 fold change growth was 0.348.
For `CCc1ccc([C@@H](NCc2nc(N)nc(N(C)C)n2)C(C)C)cc1`, the log2 fold change growth was 0.433.
`CCOC(=O)c1cc(-c2csc(Nc3c(C)cc(C)cc3C)n2)on1`: the log2 fold change growth was -0.726.
In the case of `COc1ccc(-c2nn(C(C)C)c3ncnc(N)c23)cc1OC` it was 0.278; in that of `OCc1ccc(-c2cncc(Nc3cccc(Cl)c3)c2)cc1`, -0.873.
In the case of `COc1ccc(-c2cnc3cnc(-c4cccc(OC(C)C)c4)cn23)cc1` it was -0.137.
In the case of `CC(C)(C)c1cc(C(=O)Nc2cccnc2)cc(C(=O)Nc2cccnc2)c1` it was 0.00293; in that of `COC[C@H](C)NC(=O)CSc1ncnc2sc(-c3ccccc3)cc12`, -0.053; in that of `CC(=O)N1CCN(c2ccc(Oc3ccc(Cl)cc3O)cc2)CC1`, 0.423.
For `FC(F)(F)c1cccc(-c2nc3c(NCc4ccncc4)nccc3[nH]2)c1`, the log2 fold change growth is 0.0714.
Consider `CNc1snc(C)c1C(=O)NCCOc1ccc(OC)cc1`, for which the log2 fold change growth is -0.0598.
Take `Cc1ccc2c(c1C)NC(=O)[C@]21NN=C(c2ccccc2)S1`: the log2 fold change growth is -0.355.
Under `Oc1c(I)cc(I)c2cccnc12` stands 0.0616.
In the case of `CCc1c(C)nc(-n2nc(C)cc2NC(=O)c2ccccc2SC)[nH]c1=O` it was -0.0348; in that of `c1ccc(-c2cc(N3CCCCC3)c3ccccc3n2)nc1`, -1.36; in that of `CCN(CC)C(=O)N1CCN(C)CC1`, 0.355.
Take `COc1cccc(-n2nnnc2S(C)(=O)=O)c1`: the log2 fold change growth was 0.157.
In the case of `CC[C@H](C)NC(=O)c1ccc(NC(=O)C2(c3ccccc3)CCCC2)cc1` it was 0.546; in that of `Nc1ncc(-c2ccc(C(F)(F)F)nc2)cc1-c1ccc(C(F)(F)F)nc1`, 0.0312; in that of `CCCCS(=O)(=O)Nc1ccc2cnn(C)c2c1`, 0.414.
Under `CCN(CC)CCCN1CCN(C(=O)c2cccc(-c3noc(C(F)(F)F)n3)c2)CC1` stands -0.0333; under `CCN(CC)S(=O)(=O)c1ccc(C(=O)Nc2cc(C)nn2-c2nc(C)c(C)c(=O)[nH]2)cc1`, 0.269; under `O=C(NC1CCCCC1)N1CCN(Cc2ccc3c(c2)OCO3)CC1`, -0.153.
`O=C(NCCN1CCCC1)c1cc(NCCN2CCOCC2)nc2ccc(Cl)cc12`: the log2 fold change growth is 0.29.
On to `Cc1nc(-c2ccccn2)nc(N2CC[C@H](Cc3ccccc3)C2)c1Cl`, for which the log2 fold change growth is -1.52.
Under `CC(C)(C)c1cc(C(=O)N2CCN(c3nccnc3C#N)CC2)n(Cc2ccccc2)n1` stands -0.0659.
Regarding `N#Cc1nc(-c2ccccc2)oc1S(=O)(=O)c1ccc(Cl)cc1`, the log2 fold change growth was 0.277.
In the case of `COc1ccc2nc(C)cc(OCC(=O)Nc3ccccc3OC)c2c1` it was 0.165; in that of `CC(=O)NC[C@H]1CN(c2ccc(N3CCSCC3)c(F)c2)C(=O)O1`, 0.00512.
In the case of `CN1CCN(S(=O)(=O)c2ccc(-c3ccc4c(Nc5ccc6n[nH]nc6c5)ccnc4c3)cc2)CC1` it was -0.667; in that of `COc1cc(NC(=O)Cc2nn(C)c(=O)c3ccccc23)ccc1Cl`, 0.419.
Under `CC(C)=CCC/C(C)=C\CNCCNC1C2CC3CC(C2)CC1C3` (stereo not drawn) stands 0.423; under `Clc1ccc(-n2cc(COc3ccnc4ccccc34)nn2)cc1`, -5.7 (active); under `FC(F)(F)c1cnc(Sc2nnc(-c3ccncc3)o2)c(Cl)c1`, -0.0782.
Turning to `Cc1cc(Cl)c(S(=O)(=O)N2CCCC2)cc1OCC(=O)NC1CCCCC1`, the log2 fold change growth is -0.00734.
As for `CN1CCC(NCc2cccc(-c3ccc(S(=O)(=O)NCc4ccccc4)cc3)c2)CC1`, the log2 fold change growth is 0.364.
Under `C[C@H]1c2cccc(O)c2C(O)=C2C(=O)[C@]3(O)C(O)=C(C(N)=O)C(=O)[C@@H](N(C)C)[C@@H]3[C@@H](O)[C@@H]21` stands 0.805.
